The text below walks through data of PubChem BioAssay AID651789 (National Center for Advancing Translational Sciences (NCATS), 2012).

The structures appear in SMILES notation. Results filed as inconclusive are left out. Active and inactive are the calls of the source. The call rests on the fitted dose curve; in most records, active means well fitted inhibition curve with a large enough effect; inconclusive means small, poorly fitted or top-dose-only effect; inactive means no such curve, though single readings can be large or run the other way.
Potency means the concentration at half of the fitted maximal effect.

A short description of this test: Acumen qHTS Assay for Inhibitors of the mTORC1 Signaling Pathway in WT MEF Cells: Hit Validation. Further: nearly all actives have a fitted effect of over 60% in size.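 On activity change, negative = inhibition: phospho-rpS6 Ser235/236 immunofluorescence normalised to propidium iodide cell stain; percent of cells above a cutoff set by 7.5 nM rapamycin treated wells.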 As to conditions: Acumen imaging; series mostly up to 37.3 µM; activity change, negative = inhibition: at the top concentration. The method in brief: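 Read-out is immunofluorescent phospho-rpS6 (Ser235/236) normalised to PI-stained cell number, reported as % active cells using a 7.5 nM rapamycin threshold. Cells: WT or Tsc2-/-, p53-/- MEFs, compound-exposed 24 h at 37C; PI count also tracks viability.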
On the technique in general: qHTS replaces the single test concentration by a dilution series.
Turning to `COc1ccc(-c2nc(S(=O)(=O)c3ccc(Cl)cc3)c(N3CCCCCC3)o2)cc1`, the “activity change, negative = inhibition” value was -10.6% (inactive).
On the same count and under the same terms, with `CCOc1ccccc1NC(=O)c1cn(C2CCCC2)c(=O)c2c1c1ccccc1n2C` the figure was -1.67% (inactive).
Consider `COc1ccc(OC)c(Nc2c3c(nc4ccccc24)CCC3)c1`, for which the Potency is 0.585 µM (active).
On the same count and under the same terms, with `Nc1c(C(=O)NCc2ccccc2)nnn1Cc1cccc(Br)c1` the figure was 13.1 µM (active).
In the case of `CCc1ccc(C(=O)CC2(O)C(=O)N(CCc3ccccc3)c3ccc(Cl)cc32)cc1` (stereo not given), the “activity change, negative = inhibition” value was -18.7% (inactive).
With `O=C(Nc1ccc(-c2cc(C(F)(F)F)nn2-c2ccccc2)cc1)c1cccc(F)c1`, the “activity change, negative = inhibition” value is -23.2% (inactive).
On to `COc1cccc(-n2c(-c3ccco3)nc3c(cnn3-c3ccc(C)cc3)c2=O)c1`, for which the “activity change, negative = inhibition” value was -28.5% (inactive).
As to `CCOC(=O)CSc1nc2cc3c(cc2c(=O)n1CCCCCC(=O)NCc1ccc2c(c1)OCO2)OCO3`, the “activity change, negative = inhibition” value is -19.6% (inactive).
Take `CC(CNC(=O)c1ccc(Nc2nc3ccccc3n3nnnc23)cc1)c1ccccc1` (stereo not given): the “activity change, negative = inhibition” value is 65.1% (inactive).
Consider `CC1=Nc2cc(C(=O)NC3CCCC3)ccc2Sc2ccc(Cl)cc21`, for which the Potency was 0.826 µM (active).
For `Cc1cccc(NC(=O)c2c(NC(=O)C(F)(F)F)sc3c2CCCCC3)c1`, the “activity change, negative = inhibition” value was -24.7% (inactive).
Still for that read-out and setting: for `Cc1cccc(C(=O)Nc2c(C(=O)NCc3ccc(Cl)cc3)sc3nc(C)cc(C)c23)c1` the value was -6.11% (inactive); for `CCN(CC)Cc1c(NC(=O)c2ccc(OC)cc2)sc2c1CCCC2`, 39.6% (inactive).
Still for that read-out and setting: with `CCSc1oc(-c2ccc(F)cc2)nc1S(=O)(=O)c1ccc(C)cc1` the figure was -16.5% (inactive).
Consider `CN(C)c1ccc(Nc2nc3ccccc3n3nnnc23)cc1`, for which the “activity change, negative = inhibition” value is 46.5% (inactive).
Turning to `Cc1oc2c(cc(NS(=O)(=O)c3ccc(C(C)C)cc3)c3ccccc32)c1C(=O)OCc1ccccc1`, the “activity change, negative = inhibition” value was -26% (inactive).
With `CC(C)(C)OC(=O)N1CCC(c2c(C(=O)NCCN3CCC(Cc4ccccc4)CC3)cnn2-c2cccc(Cl)c2)CC1`, the Potency is 10.4 µM (active).
Regarding `Cc1ccccc1NC(=O)c1sc2nc3c(cc2c1N)CCCC3`, the “activity change, negative = inhibition” value was -24.6% (inactive).
Still for that read-out and setting: for `CN(Cc1ccccc1)C(=O)CSc1c2c(nc3ccc(Cl)cc13)CCCC2` the value was -27.7% (inactive); for `O=C(CCCn1ccc2cc(S(=O)(=O)N3CCCC3)ccc21)NCc1ccc(Cl)cc1`, -26.8% (inactive).
Still for that read-out and setting: with `C#Cc1cccc(Nc2ncnc3cc(OCCOC)c(OCCOC)cc23)c1` the figure was -12.9% (inactive).
For `Cn1nnnc1SCCCNCc1ccccc1OCc1ccc(Cl)cc1`, the “activity change, negative = inhibition” value was -8.66% (inactive).
As for `CC1C(=O)N2CCCc3cc(S(=O)(=O)Nc4ccc(Br)cc4F)cc1c32` (stereo not given), the Potency was 2.07 µM (active).
As for `COc1ccccc1C1C=C(c2ccc(Cl)cc2)Nc2nc(-c3ccc(Cl)cc3)nn21` (stereo not given), the “activity change, negative = inhibition” value is -2.29% (inactive).
On to `CC1CCN(S(=O)(=O)c2ccc(C(=O)Nc3sc4c(c3C(N)=O)CC(C)(C)NC4(C)C)cc2)CC1`, for which the Potency was 3.29 µM (active).
Same read-out and setting: with `Cc1cccc(-n2cnc3cc(C(=O)NC4CCCCCC4)ccc32)c1` the figure was 5.21 µM (active).
Consider `CCCCC(CC)CNC(=O)c1ccc(Cn2c(=O)[nH]c3cc(OC)c(OC)cc3c2=O)cc1` (stereo not given), for which the Potency was 13.1 µM (active).
For `Cc1cc(C)c(-c2n[nH]c3c2C(c2ccccc2F)N(Cc2ccco2)C3=O)c(O)c1` (stereo not given), the “activity change, negative = inhibition” value is -26.6% (inactive).
For the molecule `CCOc1cc(C(=O)Nc2ccc(-c3cn4cccnc4n3)cc2)cc(OCC)c1OCC`, the “activity change, negative = inhibition” value is 29.8% (inactive).
Turning to `CC(C)c1ccc(NS(=O)(=O)c2ccc3nc(-c4ccccc4)[nH]c3c2)cc1`, the “activity change, negative = inhibition” value is 6.87% (inactive).
On the same count and under the same terms, for `CCOC(=O)c1ccc(N2C(=O)c3n[nH]c(C)c3C2c2cccc(Br)c2)cc1` (stereo not given) the value was -26.9% (inactive); for `CCCCCCCCCCCCCCC[C@H](O)[C@@H](N)CO`, -6.82% (inactive).
Same read-out and setting: for `COc1ccc(OCC(O)Cn2c(=N)n(CCN3CCCCC3)c3ccccc32)cc1` (stereo not given) the value was -15.9% (inactive); for `CC(C)c1ccc(C2Sc3ccccc3NC3=C2C(=O)c2ccccc23)cc1` (stereo not given), -17.9% (inactive).
As for `CCOC(=O)c1c(NC(=O)COc2ccc(OC)cc2)sc(C(=O)N(CC)CC)c1C`, the “activity change, negative = inhibition” value was 8.8% (inactive).
Consider `CCS(=O)(=O)c1ncc(Cl)c(C(=O)Nc2ccc(S(=O)(=O)N(C)c3ccccc3)cc2)n1`, for which the Potency was 0.927 µM (active).
In the case of `COc1cc(C(=O)NC(c2ccccc2Cl)c2cc(Cl)c3cccnc3c2O)cc(OC)c1OC` (stereo not given), the “activity change, negative = inhibition” value was -10.6% (inactive).
With `CCN(CC)CCCNc1sc(S(=O)(=O)c2ccccc2)nc1S(=O)(=O)c1ccc(Cl)cc1`, the Potency was 16.5 µM (active).
As for `COC(=O)c1ccccc1NC(=O)c1nc(S(=O)(=O)Cc2cccc(C)c2)ncc1Cl`, the Potency was 5.21 µM (active).
Turning to `CCOc1ccc(C(=O)NCCc2sc(-c3ccc(C)cc3)nc2C)cc1`, the “activity change, negative = inhibition” value is 0.501% (inactive).
